PMC9911399, “Two distinct binding modes provide the RNA-binding protein RbFox with extraordinary sequence specificity”
Numbering of substitutions follows the chain as printed; changes in the protein carry UniProt numbers. Whole data set: some 16,000 sequences, median “ka relative to ugcaugu” near 0.096, cut for the highest 2% near 0.35. The sample as a whole holds a higher share of the highest values than the screen did.

T1: RBFOX1 RRM RbFoxmut (Fox-RRM*) (Homo sapiens, UniProt Q9NWB1 109-208, R118D;E147R;N151S;E152T)
T1 sequence: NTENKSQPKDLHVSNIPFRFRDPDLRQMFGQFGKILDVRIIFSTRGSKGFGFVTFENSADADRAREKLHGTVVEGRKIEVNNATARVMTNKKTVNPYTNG

B1: GGUACGA (DNA:RNA)
RNA: GGGAGACCGGAAUUCAGAUUGUCCGGUACGAUUAAAUCCCGUCGUAGCCACCA
DNA 1: CAATCTGAATTCCGGTCTCCC
DNA 2: TGGTGGCTACGACGGGATT
B2: ACUUUAC (DNA:RNA)
RNA: B1 RNA with G25A, G26C, A28U, C29U, G30A, A31C
DNA 1: CAATCTGAATTCCGGTCTCCC
DNA 2: TGGTGGCTACGACGGGATT
B3: GACGUGU (DNA:RNA)
RNA: B1 RNA with G26A, U27C, A28G, C29U, A31U
DNA 1: CAATCTGAATTCCGGTCTCCC
DNA 2: TGGTGGCTACGACGGGATT
B4: AGUGAAA (DNA:RNA)
RNA: B1 RNA with G25A, A28G, C29A, G30A
DNA 1: CAATCTGAATTCCGGTCTCCC
DNA 2: TGGTGGCTACGACGGGATT
B5: AGUUGGG (DNA:RNA)
RNA: B1 RNA with G25A, A28U, C29G, A31G
DNA 1: CAATCTGAATTCCGGTCTCCC
DNA 2: TGGTGGCTACGACGGGATT
B6: ACUUACC (DNA:RNA)
RNA: B1 RNA with G25A, G26C, A28U, C29A, G30C, A31C
DNA 1: CAATCTGAATTCCGGTCTCCC
DNA 2: TGGTGGCTACGACGGGATT
B7: GACUUUG (DNA:RNA)
RNA: B1 RNA with G26A, U27C, A28U, C29U, G30U, A31G
DNA 1: CAATCTGAATTCCGGTCTCCC
DNA 2: TGGTGGCTACGACGGGATT
B8: UGUCUUC (DNA:RNA)
RNA: B1 RNA with G25U, A28C, C29U, G30U, A31C
DNA 1: CAATCTGAATTCCGGTCTCCC
DNA 2: TGGTGGCTACGACGGGATT
B9: UCCUGUC (DNA:RNA)
RNA: GGGAGACCGGAAUUCAGAUUGUCCUCCUGUCUUAAAUCCCGUCGUAGCCACCA
DNA 1: CAATCTGAATTCCGGTCTCCC
DNA 2: TGGTGGCTACGACGGGATT
B10: UGUCUGG (DNA:RNA)
RNA: B1 RNA with G25U, A28C, C29U, A31G
DNA 1: CAATCTGAATTCCGGTCTCCC
DNA 2: TGGTGGCTACGACGGGATT
B11: UGGUCUG (DNA:RNA)
RNA: B9 RNA with C26G, C27G, G29C, C31G
DNA 1: CAATCTGAATTCCGGTCTCCC
DNA 2: TGGTGGCTACGACGGGATT
B12: UGGUCGC (DNA:RNA)
RNA: B1 RNA with G25U, U27G, A28U, A31C
DNA 1: CAATCTGAATTCCGGTCTCCC
DNA 2: TGGTGGCTACGACGGGATT
B13: UGCUGUC (DNA:RNA)
RNA: B9 RNA with C26G
DNA 1: CAATCTGAATTCCGGTCTCCC
DNA 2: TGGTGGCTACGACGGGATT
B14: UGUCUUG (DNA:RNA)
RNA: B1 RNA with G25U, A28C, C29U, G30U, A31G
DNA 1: CAATCTGAATTCCGGTCTCCC
DNA 2: TGGTGGCTACGACGGGATT
B15: UGUUGUC (DNA:RNA)
RNA: B9 RNA with C26G, C27U
DNA 1: CAATCTGAATTCCGGTCTCCC
DNA 2: TGGTGGCTACGACGGGATT
B16: UGUCGUC (DNA:RNA)
RNA: B9 RNA with C26G, C27U, U28C
DNA 1: CAATCTGAATTCCGGTCTCCC
DNA 2: TGGTGGCTACGACGGGATT
B17: CCGAUCU (DNA:RNA)
RNA: B1 RNA with G25C, G26C, U27G, C29U, G30C, A31U
DNA 1: CAATCTGAATTCCGGTCTCCC
DNA 2: TGGTGGCTACGACGGGATT
B18: CACUUGA (DNA:RNA)
RNA: B1 RNA with G25C, G26A, U27C, A28U, C29U
DNA 1: CAATCTGAATTCCGGTCTCCC
DNA 2: TGGTGGCTACGACGGGATT
B19: CACUUAG (DNA:RNA)
RNA: B9 RNA with U25C, C26A, G29U, U30A, C31G
DNA 1: CAATCTGAATTCCGGTCTCCC
DNA 2: TGGTGGCTACGACGGGATT
B20: GAAAGCU (DNA:RNA)
RNA: B1 RNA with G26A, U27A, C29G, G30C, A31U
DNA 1: CAATCTGAATTCCGGTCTCCC
DNA 2: TGGTGGCTACGACGGGATT
B21: CAGCAUU (DNA:RNA)
RNA: B9 RNA with U25C, C26A, C27G, U28C, G29A, C31U
DNA 1: CAATCTGAATTCCGGTCTCCC
DNA 2: TGGTGGCTACGACGGGATT
B22: UUAAACA (DNA:RNA)
RNA: B1 RNA with G25U, G26U, U27A, C29A, G30C
DNA 1: CAATCTGAATTCCGGTCTCCC
DNA 2: TGGTGGCTACGACGGGATT
B23: CCUGGCA (DNA:RNA)
RNA: B1 RNA with G25C, G26C, A28G, C29G, G30C
DNA 1: CAATCTGAATTCCGGTCTCCC
DNA 2: TGGTGGCTACGACGGGATT
B24: AUGCAUG (DNA:RNA)
RNA: B9 RNA with U25A, C26U, C27G, U28C, G29A, C31G
DNA 1: CAATCTGAATTCCGGTCTCCC
DNA 2: TGGTGGCTACGACGGGATT
B25: AUGCAUC (DNA:RNA)
RNA: B9 RNA with U25A, C26U, C27G, U28C, G29A
DNA 1: CAATCTGAATTCCGGTCTCCC
DNA 2: TGGTGGCTACGACGGGATT
B26: GUCCAUC (DNA:RNA)
RNA: B9 RNA with U25G, C26U, U28C, G29A
DNA 1: CAATCTGAATTCCGGTCTCCC
DNA 2: TGGTGGCTACGACGGGATT
B27: AUGCAUA (DNA:RNA)
RNA: B1 RNA with G25A, G26U, U27G, A28C, C29A, G30U
DNA 1: CAATCTGAATTCCGGTCTCCC
DNA 2: TGGTGGCTACGACGGGATT
B28: AUCCAUC (DNA:RNA)
RNA: B9 RNA with U25A, C26U, U28C, G29A
DNA 1: CAATCTGAATTCCGGTCTCCC
DNA 2: TGGTGGCTACGACGGGATT
B29: AUGCAGA (DNA:RNA)
RNA: B1 RNA with G25A, G26U, U27G, A28C, C29A
DNA 1: CAATCTGAATTCCGGTCTCCC
DNA 2: TGGTGGCTACGACGGGATT
B30: AACCGUG (DNA:RNA)
RNA: B9 RNA with U25A, C26A, U28C, C31G
DNA 1: CAATCTGAATTCCGGTCTCCC
DNA 2: TGGTGGCTACGACGGGATT
B31: GGCUGGA (DNA:RNA)
RNA: B1 RNA with U27C, A28U, C29G
DNA 1: CAATCTGAATTCCGGTCTCCC
DNA 2: TGGTGGCTACGACGGGATT

The binders below were run against T1, RBFOX1 RRM RbFoxmut (Fox-RRM*) (assay: EMSA; HiTS-Eq, 1 nM pool, 10 min; buffer printed only for the single-RNA assays: 10 mM Tris pH 7.5, 150 mM NaCl, 3.4 mM EDTA, 0.001% NP-40, 30 C). Details: tags: His6 N-terminal (pET28a); label: 5' 32P.
How it was run: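 Relative association constants, normalised to the cognate motif, were derived by comparing read counts of each RNA species with those of the control reaction. The RNA sequenced was the free fraction, separated by 8% native PAGE after a 10 min equilibration in 50 µL of 1 nM 5′-radiolabelled RNA (7 randomized nucleotides) with increasing concentrations of purified wild-type or mutant RbFox RRM.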
In the case of B1, the binding signal is reported as 0.165 KA relative to UGCAUGU. B2 was tested, and the binding signal was 0.114 KA relative to UGCAUGU. With B3 the binding signal was 0.15 KA relative to UGCAUGU. B4 was tested, and the binding signal was 0.095 KA relative to UGCAUGU. In the case of B5, the binding signal is reported as 0.0708 KA relative to UGCAUGU. B6 was tested, and the binding signal was 0.0997 KA relative to UGCAUGU. For B7, the binding signal was 0.0901 KA relative to UGCAUGU. With B8 the binding signal was 0.201 KA relative to UGCAUGU. With B9 the binding signal was 0.164 KA relative to UGCAUGU. In the case of B10, the binding signal is reported as 0.196 KA relative to UGCAUGU. For B11, the binding signal was 0.374 KA relative to UGCAUGU. In the case of B12, the binding signal is reported as 0.114 KA relative to UGCAUGU. In the case of B13, the binding signal is reported as 0.331 KA relative to UGCAUGU. In the case of B14, the binding signal is reported as 0.674 KA relative to UGCAUGU. In the case of B15, the binding signal is reported as 0.468 KA relative to UGCAUGU. B16 was tested, and the binding signal was 0.119 KA relative to UGCAUGU. For B17, the binding signal was 0.0341 KA relative to UGCAUGU. B18 was tested, and the binding signal was 0.114 KA relative to UGCAUGU. For B19, the binding signal was 0.16 KA relative to UGCAUGU. B20 was tested, and the binding signal was 0.0545 KA relative to UGCAUGU. For B21, the binding signal was 0.107 KA relative to UGCAUGU. In the case of B22, the binding signal is reported as 0.0699 KA relative to UGCAUGU. B23 was tested, and the binding signal was 0.148 KA relative to UGCAUGU. For B24, the binding signal was 0.951 KA relative to UGCAUGU. In the case of B25, the binding signal is reported as 0.446 KA relative to UGCAUGU. In the case of B26, the binding signal is reported as 0.0764 KA relative to UGCAUGU. For B27, the binding signal was 0.161 KA relative to UGCAUGU. In the case of B28, the binding signal is reported as 0.1 KA relative to UGCAUGU. With B29 the binding signal was 0.125 KA relative to UGCAUGU. With B30 the binding signal was 0.109 KA relative to UGCAUGU. With B31 the binding signal was 0.0732 KA relative to UGCAUGU.
